# High-throughput results: PubChem BioAssay, several laboratories
# In the library only some 2% were active in any assay of this set; here they are far more common.
# Mcl1-Noxa inh = Mcl-1/Noxa interaction inhibition | 220,000 tested, 1.5% active | TR-FRET Mcl-1/Noxa peptide binding, 2 h | Q07820 | inhibition, % at 21.7 µM | AID 1022;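 active = compounds that cut the protein-peptide binding signal by more than 50% relative to plate controls in a single-dose test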;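 note: His-tagged Mcl-1 with rhodamine Noxa BH3 peptide and terbium anti-His antibody; 0% = Mcl-1 plus Noxa peptide wells and 100% = peptide-only wells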
# Target sequence (Q07820 whole entry, looked up): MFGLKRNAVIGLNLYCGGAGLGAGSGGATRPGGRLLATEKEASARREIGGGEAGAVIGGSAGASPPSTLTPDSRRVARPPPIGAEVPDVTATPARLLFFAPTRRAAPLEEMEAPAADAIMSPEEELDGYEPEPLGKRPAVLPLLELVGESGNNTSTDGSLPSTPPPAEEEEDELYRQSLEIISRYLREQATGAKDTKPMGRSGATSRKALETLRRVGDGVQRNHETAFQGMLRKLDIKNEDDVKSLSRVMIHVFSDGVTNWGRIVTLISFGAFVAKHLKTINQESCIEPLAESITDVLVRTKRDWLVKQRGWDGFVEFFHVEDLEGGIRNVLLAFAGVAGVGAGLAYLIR
# MCL1-BIM inh = MCL1-BIM-BH3 interaction inhibition (human). Q07820. GST-MCL1 / FITC-Bim-BH3 fluorescence polarization. inhibition, % at 10.9 µM. 320,000 tested, 0.68% active. AID 2057;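 active = inhibition above the mean inhibition of all tested compounds plus 3 SD, set per campaign, cut at about 40% in these data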;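 note: 0% = DMSO wells and 100% = unlabeled Bim-BH3 peptide control; higher means more loss of mP so more displacement of Bim peptide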
# Mcl1-Bid inh = disrupts binding of human Mcl-1 to Bid peptide. Q07820. TR-FRET Mcl-1/Bid-Dy647 peptide binding, 1536-well. inhibition, % at 21.7 µM. 220,000 tested, 0.97% active. AID 1021;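 active = compounds that cut the binding signal by more than half at the single screening dose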;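 note: His-tagged Mcl-1 with europium anti-His antibody binding Bid BH3 peptide; 0% = Mcl-1 plus peptide wells and 100% = peptide-only wells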
# Mcl-1 Bim block = inhibitors of Bim-Mcl-1 interaction, human. Q07820. AID 1009. Bead-based flow cytometry, Bim peptide-Mcl-1 binding. inhibition, % at 10 µM. 190,000 tested, 0.1% active; in the data active = inhibition above about 40%;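 note: 0% = no compound tracer wells and 100% = peptide blocker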
# Active calls of the source: *; . = no result shown.
SMILES,Mcl1-Noxa inh,MCL1-BIM inh,Mcl1-Bid inh,Mcl-1 Bim block
COc1ccc(C(=O)Nc2ccc(N3CCCC3)cc2)cc1,86*,12,-47,-2
CC1CCc2sc(C(=O)Nc3ccc(N4CCOCC4)cc3)cc2C1 (stereo unspecified),52*,0,-28,0
O=C(O)c1cccc(NC(=S)N/N=C/c2ccccc2OCc2ccc(Br)cc2)c1,52*,25,-37,-4
Cc1nnc(SCC(=O)NC(=O)NCc2ccco2)n1Cc1ccccc1,53*,8,2,-3
Cn1cc(CN2CCC(n3nccc3NC(=O)Cc3ccccc3)CC2)cn1,.,-7,.,.
CC(=O)c1ccc(-c2ccc(C(=O)Nc3nc(C)c(C(C)=O)s3)o2)cc1,.,-77,.,.
O=C(c1cnn2c(C(F)(F)F)cc(-c3cccs3)nc12)N1CCOCC1,10,0,69*,0
COc1ccc2c(c1)OC[C@H]1[C@H]2N2C(=O)CN(CCc3c[nH]c4ccccc34)C(=O)[C@@]2(C)[C@H]1c1ccccc1,.,-10,.,.
CS(=O)(=O)N1CCN(Cc2ccc(C(F)(F)F)cc2)CC1,19,-13,52*,0
Cc1cnc(C(=O)OCc2nc3ccsc3c(=O)[nH]2)cn1,.,36,.,.
COc1ccc2[nH]c3c(=O)n(Cc4ccc(C(=O)N5CCCCCC5)cc4)c(=S)[nH]c3c2c1,60*,-3,-10,-3
CC(=O)Nc1ccc(S(=O)(=O)Nc2cccc(NC(=O)c3ccco3)c2)cc1,13,0,-37,0
C=CCNc1sc(C(=O)c2ccccc2)c(N)c1-c1nc2ccccc2s1,36,15,-62,-3
COc1ccc(/C=C2/SC(=S)N(c3ccc(S(=O)(=O)Nc4nccs4)cc3)C2=O)cc1,101*,5,-61,.
CCn1ncc(Br)c1C(=O)Nc1ccc(C(C)C)cc1,.,-4,.,.
CCN(CC)S(=O)(=O)c1cc([N+](=O)[O-])ccc1N=Nc1c(O)[nH]c2ccccc12,7,-5,51*,-1
CCn1c(-c2ccc3ncccc3c2)n[nH]c1=S,10,-17,-73,-4
Cc1ccc(/C=C/C(=O)Nc2cccc(S(=O)(=O)N3CCOCC3)c2)o1,53*,-19,-1,-5
Cc1nc(NC(=O)c2ccccc2)sc1-c1csc(NCc2ccco2)n1,61*,-12,-12,-2
CC1CC(C)CN(CCOCCSc2ccccc2)C1 (stereo unspecified),18,7,69*,-5
COc1cc2[nH]c(=S)nc(Nc3ccc(NC(C)=O)cc3)c2cc1OC,78*,24,-79,33
COC(=O)C1=CN(CC2CCCO2)C=C(C(=O)OC)C1c1cccc(O)c1 (stereo unspecified),10,1,-39,-2
O=C(OCC(=O)N1CCCc2ccccc21)c1c(F)cccc1F,.,-2,.,.
CN(C)c1oc(-c2ccccc2Cl)nc1P(=O)(c1ccccc1)c1ccccc1,64*,5,-12,0
O=C(CN(Cc1ccc(F)cc1)C(=O)CCC(=O)Nc1ccccn1)NCc1ccc(F)cc1,.,-1,.,.
SMILES,Mcl1-Noxa inh,MCL1-BIM inh,Mcl1-Bid inh,Mcl-1 Bim block
CCN(CC)S(=O)(=O)c1ccc(C)c(NC(=O)CN2CCN(C)CC2)c1,33,-4,65*,.
O=C(O)CCc1nc(-c2cccs2)no1,84*,6,-5,-5
Oc1ccc(Cl)cc1/C=C/c1ccc2cccc(O)c2n1,46,.,-38,-1
S=c1[nH]nc(-c2ccncc2)n1/N=C/c1cn(-c2ccccc2)nc1-c1ccc(Cl)cc1,62*,-3,-59,.
Cc1c(Cl)cnc(NC(=O)COC(=O)c2ccc3ncsc3c2)c1Cl,58*,29,66*,-3
Cc1nc(SCC(=O)Nc2c(C)n(C)n(-c3ccccc3)c2=O)c(C#N)c(C)c1C,.,1,.,.
CCn1cc(C(=O)NCCCN(CC(C)C)CC(C)C)c(=O)c2cc(S(=O)(=O)N3CCOCC3)ccc21,.,0,.,.
CCOC(=O)c1c(NC(=O)N/N=C/c2ccc(O)c(OC)c2)sc(C(C)=O)c1C,84*,0,71*,.
Cc1occc1C(=O)NNC(=S)NCc1ccccc1,22,11,-67,60*
CC(C)c1ccc(/C=N/NC(=O)c2ccccc2Cl)cc1,20,-2,-3,45*
Cc1onc(-c2c(F)cccc2Cl)c1C(=O)NC(=S)NCc1cccnc1,7,17,-55,-3
N=C(N)c1ccc(Cl)cc1,16,5,-17,0
CCOc1ccc2nc(C)cc(Nc3ccc4c(c3)OCCO4)c2c1,15,-4,-22,3
O=Cc1[nH]c2ccccc2c1N(C(=O)CCl)c1ccc([N+](=O)[O-])cc1,92*,2,-60,.
CC(=O)NCCCC(=O)NN1C(=S)N(Cc2ccccc2)C(=O)C1CC(=O)Nc1cccc(C)c1 (stereo unspecified),6,-1,-13,0
CCN(C(=O)COC(=O)CNC(=O)c1ccc(C)s1)c1ccccc1,2,-4,-72,0
CCCn1c(SCC(=O)NC2CCCCC2)nnc1C1CC1,.,14,.,.
COC(=O)c1ccc(CNC(=O)c2c3c(nc4ccccc24)CCN(Cc2ccccc2)C3)cc1,26,-9,94*,-4
Cc1ccc2nc(C)cc(C(=O)OCC(=O)Nc3c(C)n(C)n(-c4ccccc4)c3=O)c2c1,3,0,-17,0
COc1cc(CCC(=O)OCC(=O)Nc2ccc(F)c(F)c2)cc(OC)c1OC,.,-1,.,.
Cc1ccc(NC(=O)C2CC(=O)Nc3ncnn32)c(C)c1 (stereo unspecified),7,5,-39,.
O=C(CSc1nc2ccsc2c(=O)n1Cc1ccc(C(=O)O)cc1)NCC1CCCO1 (stereo unspecified),14,4,18,73*
CCNc1ccc2c(Cl)cc(=O)oc2c1,1,-8,97*,-1
CC(=O)Nc1cccc(NC(=O)c2c(-c3c(Cl)cccc3Cl)noc2C)c1,67*,4,-2,-3
O=C(/C=C/c1cccs1)N1CCN(c2ccc(O)cc2)CC1,79*,12,-55,2
SMILES,Mcl1-Noxa inh,MCL1-BIM inh,Mcl1-Bid inh,Mcl-1 Bim block
Cc1ccc(-n2nnnc2CNC(=O)c2ccc3c(c2)OCO3)cc1C,.,5,.,.
Cc1ccc(C(=O)OCC(=O)Nc2ccccc2)cc1NC(=O)c1ccco1,-7,-9,-11,-7
NC(=O)N1CCN(C(=O)c2ccco2)CC1,9,5,70*,-1
CCOC(=O)c1cc(NC(=O)c2ccccc2)c(=O)n2c1oc1ccccc12,10,8,-17,-3
CN(CC(=O)NCCCc1ccccc1)S(=O)(=O)c1ccc(Br)cc1,.,2,.,.
O=C(N/N=C1\C(=O)c2cccc3cccc1c23)c1ccc(O)cc1,54*,3,-24,1
O=C(c1ccccc1C(=O)N(c1ccccc1)c1ccccc1)N1CCCCC1,13,3,6,-5
O=C(Nc1ccc2c(c1)nc1n2CCN(C2CCCCC2)C1)c1ccco1,84*,.,-55,.
COc1cc(/C=C(\C#N)c2nc3ccccc3s2)ccc1OCC(=O)Nc1ccccc1,17,-94,78*,0
CCC(C)NC(=O)CSc1nc2cc3c(cc2c(=O)n1Cc1ccco1)OCO3 (stereo unspecified),-27,.,54*,1
Cc1cc(N(CCO)CCO)ccc1C(c1ccc(N(CCO)CCO)cc1C)c1ccccc1Cl,101*,23,57*,1
